Assay outcomes deposited in PubChem BioAssay by several laboratories.
CR mimetic SO – reduction of superoxide in aged yeast, primary screen, HTS; S. cerevisiae aged cells, superoxide DHE fluorescence; stronger effect = lower value; superoxide response (% of plate mean), % at 10 µM; actives 0.18% (n = 330,000); AID 2690, 2010;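 active = superoxide response under a set limit, about three screen SD below normal, cut at about 65% in these data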;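 note: yeast aged for seven days with compound at 30 °C before DHE staining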
HSV replic up – enhancers of HSV replication in host cells, fold increase, host cell viability; maximum fold increase; HSV replication augmentation in cells; actives 0.005% (n = 220,000); in the data active = maximum fold increase above about 1.5; tested in PC3 cells
MIN6 prolif – inducers of MIN6 beta-cell proliferation, primary screen, ATP luminescence, uHTS; proliferation, % at 10 µM; AID 2380, 2010; actives 0.29% (n = 330,000); MIN6 cells proliferation, ATPlite luminescence, 48 h; cells starved in 0.2% serum; 100% = growth in 10% serum;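 active = compounds whose signal lies at least 3.5 SD above the mean of all wells on their plate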
H9c2 protect – cardioprotection against H2O2-induced cell death, primary screen, uHTS, H9c2 cells, ATPLite luminescence. H9c2 cardiomyocytes, H2O2 injury protection, 2 h. protection from H2O2 cell death, % at 20 µM. actives 0.63% (n = 360,000). AID 588492, 2011;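 active = compounds giving at least 50% protection of heart cells from peroxide-induced death in the single-dose screen, raw or plate-pattern-corrected value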
pCIP destab – p/CIP-EGFP fusion destabilizers, primary screen, fluorescence, F442A cells | 16 h | Q05BA5 | actives 0.01% (n = 290,000) | decrease of EGFP signal, % at 10 µM;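 active = EGFP signal decrease of at least 30% at 10 µM or well 3 SD below plate mean, unless failing retest; inactive = the rest, including hits failing retest or dose response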
V-ATPase pHluor – regulators of yeast V-ATPase proton pumping, primary screen, pHLuorin cytosolic pH fluorescence; response, % at 10 µM; actives 0.37% (n = 350,000); S. cerevisiae; in the data active = response mostly above about 7.3%, no sharp cut-off; inactive = mostly below about 5.4%; note: actives read high
Each line names hits and unclear results; the compound was inactive in the other large screens. Shown are actives, neighbours in structure and some others; about 1.4% of the full set was active somewhere.

O=C(CN1CC(c2ccccc2)CC1=O)N/N=C/c1cc(Br)ccc1O (configuration not stated)	H9c2 protect 57.0
CCc1sc(C(=O)NCc2ccco2)cc1Br	none (no result: HSV replic up)
O=C(CNC(=O)c1ccccc1Br)N/N=C/c1cc(Br)ccc1O	H9c2 protect 74.3 (no result: HSV replic up)
CC(=O)Oc1ccc2c(=O)c(Oc3ccccc3)c(C)oc2c1OC(C)=O	H9c2 protect 64.6
COc1ccc(CCNC(=O)c2cc3c(C)nccc3[nH]c2=O)cc1OC	H9c2 protect 75.8
O=C1CSC(=S)N1N=Cc1c(O)ccc2ccccc12	H9c2 protect 56.3 (no result: CR mimetic SO, HSV replic up, MIN6 prolif, pCIP destab)
C[C@@H](NS(=O)(=O)c1cc(Cl)ccc1F)[C@H](O)c1ccccc1	none (no result: CR mimetic SO, HSV replic up, MIN6 prolif, pCIP destab)
CCc1nnc(NS(=O)(=O)c2ccc(N3C(=O)c4ccc(C(=O)O)cc4C3=O)cc2)s1	none
Cc1nc2ccccc2c(=O)n1/N=C/c1c(O)ccc2ccccc12	H9c2 protect 74.2
O=C(/C=C/c1ccc(F)cc1)NC(=S)NNC(=O)c1cnccn1	H9c2 protect 52
Cc1oc2c(O)c(O)ccc2c(=O)c1-c1ccccc1	H9c2 protect 68.9
COc1cc(C(=O)Nc2ccccc2C(=O)Nc2ccccn2)cc(OC)c1OC	H9c2 protect 60.2 (no result: HSV replic up)
COc1cccc(/C=C2/C(=O)NN(c3ccc(Br)cc3)C2=O)c1O	H9c2 protect 51.9 (no result: HSV replic up)
Cc1cc(F)ccc1S(=O)(=O)Nc1ccccc1C(=O)NCc1ccccn1	none
O=C(N/C(=C/c1ccc([N+](=O)[O-])cc1)C(=O)N1CCOCC1)c1ccco1	none (no result: HSV replic up)
Cn1c(N)c(C(=O)COC(=O)CC(NC(=O)c2ccccc2Cl)c2ccccc2)c(=O)n(C)c1=O (configuration not stated)	none
CCS(=O)(=O)NCC(c1cccnc1)N1CCN(c2ccc(OC)cc2)CC1 (configuration not stated)	none
CCOc1ccc(NC(=O)c2cc3c(=O)n(C)c4ccccc4c3n2C)cc1	H9c2 protect 66
CCN(CC)S(=O)(=O)c1cccc(N=Nc2c(O)c3ccccc3oc2=O)c1	none
Cc1cc(C)n2nc(SCC(=O)N(CC(C)C)c3c(N)n(CC(C)C)c(=O)[nH]c3=O)nc2n1	none
O=c1oc(-c2ccco2)nc2c1cnn2-c1ccccc1	H9c2 protect 51
O=C(CCc1nc2ccccc2c(=O)[nH]1)N1CCN(S(=O)(=O)c2cc(Cl)ccc2Cl)CC1	H9c2 protect 61.0 (no result: CR mimetic SO, HSV replic up, MIN6 prolif, pCIP destab)
CSc1nc2sc3c(c2c(=O)[nH]1)CCCC3	none
O=C(c1cccc(-c2ccc(O)cc2)c1)N1CCN(c2ccc(F)cc2)CC1	none
O=C(N/N=C/c1ccccc1Br)c1cccc(S(=O)(=O)N2CCOCC2)c1	none (no result: HSV replic up, pCIP destab)
CCc1nc2ccc(C(=O)NCCC(C)C)cn2c1N(C)Cc1nccs1	none (no result: CR mimetic SO, HSV replic up, MIN6 prolif, pCIP destab, V-ATPase pHluor)
COc1cc2ccccc2cc1C(=O)Nc1nccs1	none (no result: HSV replic up)
CN(C)C(=O)CSc1nc2ccccc2c(=O)[nH]1	H9c2 protect 81
CC(=O)C1=NN(c2ccccc2)C(c2cccs2)N1c1ccccc1 (configuration not stated)	HSV replic up 1.53 (no result: H9c2 protect, V-ATPase pHluor)
Cc1nc2ccccc2c(=O)n1/N=C/c1c(O)ccc2oc3c(c12)CCCC3	H9c2 protect 100.1 (no result: HSV replic up)
Cc1ccccc1OC(C)C(=O)Nc1ccc(S(=O)(=O)N2CCCC2)cc1 (configuration not stated)	none (no result: HSV replic up)
O=C(CSc1nnc(-c2ccc(F)cc2)o1)N1CCCCC1	none (no result: HSV replic up)
COc1ccc(C(=O)NNC(=O)CCc2nc3ccccc3c(=O)[nH]2)cc1	H9c2 protect 63.5 (no result: HSV replic up, pCIP destab)
Cc1ccc(SCCn2nc(C(=O)O)c3ccccc3c2=O)cc1	none
Cc1ccc([C@H]2C[C@H](n3cc(-c4ccc(F)cc4)nn3)[C@@H](O)CN2CC2CCCCC2)cc1	none (no result: CR mimetic SO, HSV replic up, MIN6 prolif, pCIP destab)
O=C(NCCN1CCOCC1)C(=O)NCC1OCCN1S(=O)(=O)c1ccc(Cl)cc1 (configuration not stated)	none (no result: CR mimetic SO, HSV replic up, MIN6 prolif, pCIP destab)
O=C(COC(=O)CCc1nc2ccccc2c(=O)[nH]1)Nc1ccc2c(c1)OCO2	H9c2 protect 51.8
CCNC(=O)C1CCCN(Cc2cc(-c3ccccc3)on2)CC1 (configuration not stated)	none (no result: CR mimetic SO, HSV replic up, MIN6 prolif, pCIP destab, V-ATPase pHluor)
COc1ccc(O)c(/C=N/NC(=O)c2ccc(CSc3nc(C)cc(C)n3)cc2)c1	H9c2 protect 56.7
COc1cccc(/C=N/NC(=O)c2c(C)nc3ccc(Br)cn23)c1O	H9c2 protect 58.5
O=C(NC(=S)N1CCN(c2ccc(O)cc2)CC1)c1ccco1	none (no result: HSV replic up, pCIP destab)
COc1ccc(C2C(C(=O)N3CCN(c4ccccc4)CC3)c3ccccc3C(=O)N2C)cc1 (configuration not stated)	none
COc1ccc2ccccc2c1/C=N/N1C(=O)CSC1=S	none
Nc1nnnn1/N=C/c1cc(Br)ccc1O	none (no result: HSV replic up, pCIP destab)
C[C@H](NC(=O)c1nc[nH]c1C(=O)NCC(=O)OCc1ccccc1)C(=O)OCc1ccccc1	H9c2 protect 76.9 (no result: HSV replic up)
Cc1onc(-c2ccccc2)c1C(=O)NC(=S)NNC(=O)c1ccc(O)cc1	none
Cc1cc(C)c2ccc(/C=N/O)nc2c1O	none
N#CCCN(C(=O)COC(=O)CCc1nc2ccccc2c(=O)[nH]1)c1ccccc1F	H9c2 protect 57.7 (no result: HSV replic up, pCIP destab)
CCOc1ccc(NC(=O)CN(C)C(=O)Cc2n[nH]c(=O)c3ccccc23)cc1OCC	H9c2 protect 59.2 (no result: HSV replic up, pCIP destab)
CCN1C(=O)/C(=C/c2nc3ccccc3c(=O)n2-c2ccccc2)c2ccccc21	H9c2 protect 51
CC(=O)Nc1cc(-c2ccc(C(=O)NC3CC3)cc2)cn2c(-c3cccc(C(F)(F)F)c3)cnc12	none (no result: CR mimetic SO, HSV replic up, MIN6 prolif, pCIP destab, V-ATPase pHluor)
CN(C)c1ccc(C(c2ccc(N(C)C)cc2)c2ccc([N+](=O)[O-])cc2)cc1	none
COc1cccc(NC(=O)NC2(C(F)(F)F)Oc3ccccc3O2)c1	H9c2 protect 75
CCOc1cc(C(=O)N[C@@H](C)C(=O)N2CCC3(CC2)NCCc2[nH]cnc23)cc(OCC)c1OCC	none (no result: HSV replic up)
Cc1ccc(C(=O)CSc2nc3ccccc3c(=O)[nH]2)cc1	H9c2 protect 47
O=C(Nc1cccc(-c2nc3cccnc3s2)c1)c1ccco1	H9c2 protect 70
CCOC(=O)N1CCC(Nc2c(NCCN3CCN(Cc4ccccc4)CC3)c(=O)c2=O)CC1	V-ATPase pHluor 14.1
CCCCc1cc(=O)oc2cc(OCc3nn[nH]n3)ccc12	V-ATPase pHluor 18
COc1ccnc(Oc2ccc(F)cc2)c1C(=O)N/C=N/OCc1ccc(F)cc1Cl	none
O=C(C[n+]1ccccc1)N/N=C/c1cc(Br)cc(Br)c1O	none (no result: HSV replic up)
